Among the data in PubChem BioAssay (NCATS) are Potency and outcome values, retold here.

The nature of experiment [1]: P-glycoprotein substrates identified in KB-8-5-11 adenocarcinoma cell line, qHTS therapeutic library screen (AID 1346987). Also: nearly all actives have a fitted effect of over 65% in size. Also: potency is read from the fitted curve at half-maximal effect. The method in brief:
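KB-8-5-11, a colchicine-selected P-gp-overexpressing KB-3-1 subline, was grown without colchicine for the assay. Cells were seeded at 500 cells/well, dosed in concentration-response and incubated 72 h at 37 degree C, 5% CO2. Viability was read by CellTiter-Glo luminescence.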

In experiment [2] the target is Atrial natriuretic peptide receptor 1 (Homo sapiens) (UniProt P16066). Nature of the experiment: Natriuretic polypeptide receptor (hNpr1) antagonism - Pilot screen (AID 1347049; calls by dose curve;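 also: agonist-evoked cGMP luminescence read 20 min after hNppA addition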). The method in brief:
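HEK293 cells co-expressing hNpr1 and the GloSensor pGS-40F cGMP luciferase sensor were preloaded with 2% GloSensor reagent for 2 h. Compounds were added for 30 min at room temperature, then cells were stimulated with 0.1 nM hNppA for 20 min before luminescence readout.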

In experiment [3] the target is Atrial natriuretic peptide receptor 2 (Homo sapiens) (UniProt P20594). The experiment in a line: Natriuretic polypeptide receptor (hNpr2) antagonism - Pilot subtype selectivity assay (AID 1347050; calls by dose curve). In short, it runs like this:
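cGMP-sensor HEK293/hNpr2 cells; 2% GloSensor reagent 2 h RT; compounds 30 min; baseline luminescence read; 1 nM hNppC agonist 20 min RT; final luminescence read by CCD camera. Antagonism = reduced post-agonist signal.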

A short description of experiment [4]: NS1 protein of Zika virus - qHTS assay to identify small molecule inhibitors in human HEK 293 cells (AID 1347053). Also: nearly all actives have a fitted effect of over 55% in size. In short, it runs like this: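 Following 20 h seeding, HEK 293 cells took compound, then 1 h later ZIKV MR766 (MOI = 0.5). Incubation ran 24 h at 37 C before TR-FRET detection of NS1; a drop in signal indicates inhibition.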
Experiment [5] addresses T1, Tyrosine-protein phosphatase non-receptor type substrate 1 (Homo sapiens) + Leukocyte surface antigen CD47 (Homo sapiens) (UniProt P78324+Q08722). The experiment in a line: CD47-SIRPalpha protein protein interaction - LANCE assay qHTS validation (AID 1347057; active = well fitted curve in the direction sought with a large enough effect in the signal ratio, with a control signal flat, not every such curve was filed as active; the % refers to the signal ratio). The method in brief:
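First, His-tagged CD47 and Eu-labelled anti-His antibody met the compound for 30 min; next, site-specifically biotinylated SIRPalpha was added for 30 min; finally streptavidin-APC was added before reading the TR-FRET ratio.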

Experiment [6] addresses T1, Tyrosine-protein phosphatase non-receptor type substrate 1 (Homo sapiens) + Leukocyte surface antigen CD47 (Homo sapiens). The experiment in a line: CD47-SIRPalpha protein protein interaction - HTRF assay qHTS validation (AID 1347058; active = well fitted curve in the direction sought with a large enough effect in the signal ratio, not every such curve was filed as active; the % refers to the signal ratio). The method in brief: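 TR-FRET read (Ch1/Ch2 ratio) of soluble extracellular CD47 and Avi-biotinylated SIRPalpha domains in PBS pH 7.4 with 0.05% IGEPAL; 7-point compound titration. Sequential 30 min room-temperature steps; non-biotinylated SIRPalpha as control inhibitor.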

For experiment [7] the target is unchanged. Nature of the experiment: CD47-SIRPalpha protein protein interaction - Alpha assay qHTS validation (AID 1347059).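 Also: bead proximity luminescence from CD47 binding SIRPalpha after compound preincubation with SIRPalpha.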 In short, it runs like this: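 Soluble extracellular domains: Avi-tag biotinylated SIRPalpha (25 nM) preincubated 30 min RT with compound, then 6His-CD47 (12.5 nM) 30 min; Ni-NTA acceptor and streptavidin donor beads (10 ug/mL) 30 min, AlphaScreen read. PBS pH 7.4, 0.05% IGEPAL.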

The target of experiment [8] is Parathyroid hormone/parathyroid hormone-related peptide receptor (Homo sapiens) (UniProt Q03431). Nature of the experiment: qHTS for PTHR1 Agonists: Optimization Screen against the NCGC LOPAC library (AID 1347079).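 Also: GloSensor cAMP luminescence in HEK-293 GP2 cells expressing human PTHR1 with IBMX.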 The method in brief: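 Agonist readout: GloSensor cAMP luminescence, read after 15 min at room temperature. HEK-293-derived GP2 line carries PTHR1; compounds tested as a titration for 1 hr at 37C in presence of IBMX. M-PTH (1-15) served as control.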
Sequence of Parathyroid hormone/parathyroid hormone-related peptide receptor (Homo sapiens) (Q03431 whole entry, looked up): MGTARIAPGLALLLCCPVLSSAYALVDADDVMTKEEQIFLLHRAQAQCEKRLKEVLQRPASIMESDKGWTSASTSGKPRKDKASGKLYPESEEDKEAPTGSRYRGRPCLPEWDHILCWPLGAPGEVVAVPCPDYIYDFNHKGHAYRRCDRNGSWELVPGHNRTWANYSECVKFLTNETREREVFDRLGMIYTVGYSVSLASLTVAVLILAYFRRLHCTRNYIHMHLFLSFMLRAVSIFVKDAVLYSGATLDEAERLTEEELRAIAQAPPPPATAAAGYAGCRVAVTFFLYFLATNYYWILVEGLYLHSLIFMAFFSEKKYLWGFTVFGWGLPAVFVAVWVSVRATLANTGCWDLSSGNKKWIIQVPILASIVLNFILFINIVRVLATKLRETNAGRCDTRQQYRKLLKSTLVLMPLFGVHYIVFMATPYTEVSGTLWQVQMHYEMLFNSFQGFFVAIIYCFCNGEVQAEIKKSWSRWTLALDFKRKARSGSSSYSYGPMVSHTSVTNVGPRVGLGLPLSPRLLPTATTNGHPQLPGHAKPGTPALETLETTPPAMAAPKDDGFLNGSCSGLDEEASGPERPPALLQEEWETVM

The nature of experiment [9]: qHTS of pediatric cancer cell lines to identify multiple opportunities for drug repurposing: Primary screen for TC32 cells (AID 1347089). Also: nearly all actives have a fitted effect of over 60% in size. In short, it runs like this:
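qHTS, TC32, 48 h drug treatment, CellTiter-Glo luminescence as a proxy for metabolically active cells; primary top concentration 46 µM (MIPE 11-pt, NPC 8-pt); confirmatory 11-pt.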

Experiment [10] can be described thus: qHTS of pediatric cancer cell lines to identify multiple opportunities for drug repurposing: Primary screen for SJ-GBM2 cells (AID 1347091). Also: potency is read from the fitted curve at half-maximal effect. The method in brief: (§1)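 Eight- or eleven-point concentration series, 48 h treatment at 37 degrees C in growth media; readout CellTiter-Glo luminescence. Potency and efficacy were taken from the concentration-response curves.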

The nature of experiment [11]: qHTS of pediatric cancer cell lines to identify multiple opportunities for drug repurposing: Primary screen for SK-N-MC cells (AID 1347093). Also: potency is read from the fitted curve at half-maximal effect. In short, it runs like this:
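Metabolically active cells were quantified by ATP-dependent luminescence (CellTiter-Glo, 15 min at room temperature) following 48 h treatment. Cells had been plated at 500-1,000 per well and settled for 5 h beforehand.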

Experiment [12] can be described thus: qHTS of pediatric cancer cell lines to identify multiple opportunities for drug repurposing: Primary screen for BT-37 cells (AID 1347094). Also: potency is read from the fitted curve at half-maximal effect. In short, it runs like this:
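Viability was measured as metabolically active cells after 48 hours of treatment, read by CellTiter-Glo luminescence. Compounds were tested at multiple final concentrations, giving concentration-response curves.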

Experiment [13] is described as follows: qHTS of pediatric cancer cell lines to identify multiple opportunities for drug repurposing: Primary screen for DAOY cells (AID 1347090). Also: nearly all actives have a fitted effect of over 55% in size. Also: potency is read from the fitted curve at half-maximal effect. In short, it runs like this: as §1
A short description of experiment [14]: qHTS of pediatric cancer cell lines to identify multiple opportunities for drug repurposing: Primary screen for A673 cells (AID 1347092). Also: nearly all actives have a fitted effect of over 45% in size. Also: potency is read from the fitted curve at half-maximal effect. The method in brief: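 Luminescence from CellTiter-Glo, taken after 15 min at room temperature, served as the proxy for metabolically active cells following 48 h treatment. Both potency and efficacy were taken from curves fitted to the titration data.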

A short description of experiment [15]: P-glycoprotein substrates identified in KB-3-1 adenocarcinoma cell line, qHTS therapeutic library screen (AID 1346986). Also: nearly all actives have a fitted effect of over 60% in size. The note with it: KB-3-1 parental cells viability, CellTiter-Glo, 72 h; at 44.5 µM (top of the series). The method in brief:
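Resistance attributable to P-gp was assessed by comparing AC50 in KB-8-5-11 with parental KB-3-1 and by tariquidar reversal. Cells were exposed 72 h and viability read by CellTiter-Glo.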

SMILES strings stand for the structures. Values joined by “and” are separate entries in the source; they are usually repeats but may differ in a detail not shown here. Equal entries are not always repeated. Records with an inconclusive call do not appear. Active and inactive are the calls of the source. Unless noted, calls follow the shape of the dose curve; as a rule, active = well fitted curve in the direction sought with a large enough effect; inconclusive = small, poorly fitted or top-dose-only effect, or another doubt; inactive = no such curve, though single readings can be large; an effect the other way counts as inactive or inconclusive.

T1 sequence (P78324 whole entry, looked up): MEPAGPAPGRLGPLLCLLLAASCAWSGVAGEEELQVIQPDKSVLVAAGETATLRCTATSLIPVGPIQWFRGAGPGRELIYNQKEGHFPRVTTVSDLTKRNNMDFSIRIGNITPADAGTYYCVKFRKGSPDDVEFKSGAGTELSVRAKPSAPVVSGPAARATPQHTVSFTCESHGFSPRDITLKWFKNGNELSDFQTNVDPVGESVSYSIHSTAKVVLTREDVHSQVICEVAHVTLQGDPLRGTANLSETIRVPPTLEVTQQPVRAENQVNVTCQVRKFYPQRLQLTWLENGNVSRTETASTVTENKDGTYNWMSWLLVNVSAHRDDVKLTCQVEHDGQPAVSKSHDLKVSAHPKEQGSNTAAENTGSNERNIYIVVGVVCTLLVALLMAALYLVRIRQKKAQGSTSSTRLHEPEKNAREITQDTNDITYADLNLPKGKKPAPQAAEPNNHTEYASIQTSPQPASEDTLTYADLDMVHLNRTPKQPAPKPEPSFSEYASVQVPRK
T1 sequence (Q08722 whole entry, looked up): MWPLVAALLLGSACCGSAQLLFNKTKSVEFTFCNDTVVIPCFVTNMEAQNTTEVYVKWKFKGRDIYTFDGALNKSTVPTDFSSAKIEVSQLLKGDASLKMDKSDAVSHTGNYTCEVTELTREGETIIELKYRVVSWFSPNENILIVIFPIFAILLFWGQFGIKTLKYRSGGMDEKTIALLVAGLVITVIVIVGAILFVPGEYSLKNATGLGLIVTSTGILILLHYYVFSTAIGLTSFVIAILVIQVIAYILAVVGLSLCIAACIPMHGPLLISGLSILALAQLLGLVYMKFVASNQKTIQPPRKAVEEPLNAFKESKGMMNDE
Sequence of Atrial natriuretic peptide receptor 2 (Homo sapiens) (P20594 whole entry, looked up): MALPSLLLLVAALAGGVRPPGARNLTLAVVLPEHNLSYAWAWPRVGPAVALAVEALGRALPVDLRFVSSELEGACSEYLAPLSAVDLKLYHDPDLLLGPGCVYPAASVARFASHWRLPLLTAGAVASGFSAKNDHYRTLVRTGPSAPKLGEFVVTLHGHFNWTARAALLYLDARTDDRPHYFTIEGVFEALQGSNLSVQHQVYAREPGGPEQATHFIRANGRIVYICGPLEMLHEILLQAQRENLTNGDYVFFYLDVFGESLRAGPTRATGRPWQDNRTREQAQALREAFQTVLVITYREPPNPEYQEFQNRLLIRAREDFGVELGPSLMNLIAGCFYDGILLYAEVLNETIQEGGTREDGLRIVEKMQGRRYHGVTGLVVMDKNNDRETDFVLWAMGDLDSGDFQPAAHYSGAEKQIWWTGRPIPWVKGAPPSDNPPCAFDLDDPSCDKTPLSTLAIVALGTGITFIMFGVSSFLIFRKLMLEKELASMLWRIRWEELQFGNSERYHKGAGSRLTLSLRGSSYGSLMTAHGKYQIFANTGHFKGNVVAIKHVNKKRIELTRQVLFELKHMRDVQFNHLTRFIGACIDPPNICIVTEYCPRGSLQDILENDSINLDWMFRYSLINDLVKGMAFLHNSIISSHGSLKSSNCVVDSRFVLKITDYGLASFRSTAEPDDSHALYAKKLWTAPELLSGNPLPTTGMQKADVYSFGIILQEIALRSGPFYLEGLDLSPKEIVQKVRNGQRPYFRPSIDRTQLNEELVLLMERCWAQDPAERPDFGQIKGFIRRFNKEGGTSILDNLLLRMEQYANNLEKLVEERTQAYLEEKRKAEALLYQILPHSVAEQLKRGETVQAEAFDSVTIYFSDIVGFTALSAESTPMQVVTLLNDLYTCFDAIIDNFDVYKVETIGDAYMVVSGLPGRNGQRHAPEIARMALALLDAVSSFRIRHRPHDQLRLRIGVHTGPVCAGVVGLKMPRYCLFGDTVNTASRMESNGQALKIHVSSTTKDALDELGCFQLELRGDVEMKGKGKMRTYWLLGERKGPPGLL
Sequence of Atrial natriuretic peptide receptor 1 (Homo sapiens) (P16066 whole entry, looked up): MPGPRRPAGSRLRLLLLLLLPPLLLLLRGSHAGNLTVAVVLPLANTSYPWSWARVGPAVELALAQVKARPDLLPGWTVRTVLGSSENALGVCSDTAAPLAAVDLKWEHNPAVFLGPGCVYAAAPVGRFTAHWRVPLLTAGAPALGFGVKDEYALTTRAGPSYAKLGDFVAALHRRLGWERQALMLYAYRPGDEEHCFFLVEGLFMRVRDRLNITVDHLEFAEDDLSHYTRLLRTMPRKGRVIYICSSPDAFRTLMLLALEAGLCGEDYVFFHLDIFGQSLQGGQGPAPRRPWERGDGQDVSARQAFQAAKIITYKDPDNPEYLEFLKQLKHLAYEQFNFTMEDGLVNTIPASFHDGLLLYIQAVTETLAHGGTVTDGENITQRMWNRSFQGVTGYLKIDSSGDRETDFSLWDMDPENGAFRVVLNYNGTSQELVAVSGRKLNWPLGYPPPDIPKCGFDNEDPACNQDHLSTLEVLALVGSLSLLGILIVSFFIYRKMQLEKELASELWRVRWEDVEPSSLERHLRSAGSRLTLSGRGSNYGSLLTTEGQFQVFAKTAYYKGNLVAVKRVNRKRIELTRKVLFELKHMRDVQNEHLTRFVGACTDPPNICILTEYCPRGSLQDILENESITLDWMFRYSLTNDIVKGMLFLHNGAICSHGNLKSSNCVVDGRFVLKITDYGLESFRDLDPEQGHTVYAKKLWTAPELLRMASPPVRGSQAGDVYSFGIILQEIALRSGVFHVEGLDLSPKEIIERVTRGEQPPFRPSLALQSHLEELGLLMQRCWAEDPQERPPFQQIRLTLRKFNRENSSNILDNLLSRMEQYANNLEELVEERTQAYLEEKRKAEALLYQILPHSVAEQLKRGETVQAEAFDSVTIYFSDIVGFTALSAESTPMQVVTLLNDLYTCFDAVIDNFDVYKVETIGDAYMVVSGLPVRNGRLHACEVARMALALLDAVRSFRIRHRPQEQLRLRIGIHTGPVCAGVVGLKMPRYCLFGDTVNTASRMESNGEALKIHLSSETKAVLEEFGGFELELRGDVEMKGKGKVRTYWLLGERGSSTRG

Consider `CC(C)NCC(O)c1ccc(NS(C)(=O)=O)cc1` (configuration not stated), for which the Potency entry in experiment [1], in experiment [2], in experiment [3], in [4], in experiment [9] and in experiment [10] was “inactive” each time. For the same compound, the Potency entry in experiment [12] was “inactive”. For the same compound, the result in experiment [5], in experiment [6], in [7] and in experiment [8] was inactive. Moreover, the Potency in experiment [11] was 10.5 µM (active).

As to `NNC(=O)c1ccncc1`, the Potency result in experiment [1], in experiment [4], in [9], in experiment [13], in experiment [10] and in experiment [14] was “inactive” throughout. Also, the Potency result in experiment [11] and in experiment [12] was “inactive” throughout.

Consider `CCCCOc1ccc(CC(=O)NO)cc1`, for which the outcome in experiment [15] was inactive. Besides, the Potency entry in experiment [4] and in experiment [9] was “inactive” throughout. For the same compound, the Potency in experiment [13] is 11.8 µM (active); in [14] it was 16.8 µM (active) and 2.96 µM (active); in [11] it was 7.43 µM (active); in [12] it was 19.5 µM (active).

As to `N[C@@H](C(=O)N[C@@H]1C(=O)N2C(C(=O)O)=C(Cl)CS[C@H]12)c1ccccc1`, the Potency result in [1], in experiment [4], in experiment [9], in experiment [13], in [10] and in experiment [14] was “inactive” in each case. For the same compound, the Potency entry in experiment [11] and in [12] was “inactive” each time.

As for `Cc1cccc(N(C)C(=S)Oc2ccc3ccccc3c2)c1`, the outcome in experiment [15] was inactive. Besides, the Potency result in experiment [4], in [14] and in experiment [12] was “inactive” throughout.

`CCC(=O)O[C@]1(C(=O)CCl)[C@@H](C)C[C@H]2[C@@H]3CCC4=CC(=O)C=C[C@]4(C)[C@@]3(F)[C@@H](O)C[C@@]21C`: the Potency result in [1], in experiment [4], in [9], in [13], in experiment [10] and in [14] was “inactive” each time. The Potency result in [12] was “inactive”. Moreover, in experiment [11], the Potency is 26.6 µM (active) and 20.9 µM (active).

As to `CN(CCOc1ccc(CC2SC(=O)NC2=O)cc1)c1ccccn1` (configuration not stated), the Potency result in [1], in experiment [4], in experiment [9], in experiment [13], in experiment [10] and in experiment [14] was “inactive” throughout. For the same compound, the Potency entry in [12] is “inactive”.

Consider `CCC(C)(C)c1ccc(CC(C)CN2C[C@@H](C)O[C@@H](C)C2)cc1` (some centres not stated), for which the Potency result in experiment [1], in [4], in experiment [9], in experiment [13], in experiment [10] and in experiment [12] was “inactive” throughout.

Take `NC(N)=NC(N)=NCCc1ccccc1`: the Potency entry in [1], in [4], in [9], in experiment [10] and in experiment [11] was “inactive” in each case. Further, the Potency in experiment [13] was 18.7 µM (active); in [14], 8.41 µM (active) and 5.9 µM (active).

For `Nc1nc(N)c2nc(CNc3ccc(C(=O)NC(CCC(=O)O)C(=O)O)cc3)cnc2n1` (configuration not stated), the Potency in experiment [1] was 0.0372 µM (active); in [10], 0.0833 µM (active); in [11], 0.0166 µM (active); in experiment [12], 0.0485 µM (active). Further, the Potency result in [2], in [3] and in experiment [4] was “inactive” each time. For the same compound, the result in experiment [5], in experiment [7] and in [8] was inactive.

`O=C(O)CCn1c2c(c3ccccc31)C[C@H](NS(=O)(=O)c1ccc(F)cc1)CC2`: the result in [15] was inactive. The Potency result in experiment [4], in experiment [9], in experiment [13], in experiment [10], in experiment [14] and in experiment [11] was “inactive” each time. Moreover, the Potency entry in [12] was “inactive”.

`CC(=O)[C@H]1CC[C@H]2[C@@H]3CC=C4C[C@@H](O)CC[C@]4(C)[C@H]3CC[C@]12C`: the Potency entry in experiment [1], in experiment [4], in experiment [9], in [13], in experiment [10] and in experiment [14] was “inactive” throughout. Further, the Potency result in experiment [11] and in [12] was “inactive” throughout.

In the case of `CCCN[C@H]1CCc2nc(N)sc2C1`, the Potency entry in experiment [1], in experiment [4], in experiment [9], in [13], in experiment [10] and in experiment [14] was “inactive” in each case. For the same compound, in [12], the Potency result is “inactive”.

`CCOC(=O)[C@H](CCc1ccccc1)N[C@H]1CS[C@H](c2cccs2)CN(CC(=O)O)C1=O`: the Potency entry in experiment [1] and in experiment [4] was “inactive” throughout.

In the case of `COc1ccc2c(c1)c(CC(=O)OCC(=O)O)c(C)n2C(=O)c1ccc(Cl)cc1`, the Potency entry in experiment [1], in [4], in experiment [9], in [13], in experiment [10] and in [14] was “inactive” in each case. Further, in experiment [12], the Potency entry is “inactive”.

Regarding `O=C(O)c1cc(=O)[nH]c(=O)[nH]1`, the Potency result in experiment [1], in experiment [4], in [9], in [13], in [10] and in experiment [14] was “inactive” each time. Moreover, the Potency result in [11] and in [12] was “inactive” in each case.

For `CCc1cc(C(N)=S)ccn1`, the Potency result in experiment [1], in experiment [4], in experiment [9], in [13], in [10] and in [14] was “inactive” throughout. The Potency result in [11] and in experiment [12] was “inactive” in each case.

As for `CN(C)CCc1c[nH]c2ccc(C[C@H]3COC(=O)N3)cc12`, the Potency entry in experiment [1], in [4], in [9], in [13], in experiment [10] and in [14] was “inactive” in each case. The Potency result in experiment [11] and in experiment [12] was “inactive” in each case.

`N[C@@H](Cc1ccc(O)c(O)c1)C(=O)O`: the Potency result in experiment [1], in experiment [3], in experiment [4], in experiment [9], in [13] and in [10] was “inactive” in each case. Further, the Potency result in experiment [12] is “inactive”. The outcome in experiment [5], in experiment [6], in [7] and in [8] was inactive. Moreover, in experiment [11], the Potency is 18.7 µM (active).

Regarding `Cc1cc(NS(=O)(=O)c2ccc(N)cc2)no1`, in experiment [15], the result was inactive. The Potency entry in experiment [4], in experiment [9], in [13], in experiment [10], in experiment [14] and in [12] was “inactive” throughout.
